Source: PubChem BioAssay (NCATS)
Results filed as inconclusive are left out. Calls of active or inactive are those of the source. Calls follow the shape of the dose curve; as a rule, active = well fitted curve in the direction sought with a large enough effect; inconclusive = small, poorly fitted or top-dose-only effect, or another doubt; inactive = no such curve, though single readings can be large; an effect the other way counts as inactive or inconclusive.

Assays:
[1] = qHTS of pediatric cancer cell lines to identify multiple opportunities for drug repurposing: Primary screen for TC32 cells (AID 1347089); also: nearly all actives have a fitted effect of over 60% in size; also: potency is read from the fitted curve at half-maximal effect
Procedure, shortened: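 Luminescent CellTiter-Glo read-out of metabolically active TC32 cells after 48 h compound exposure. Primary: MIPE 11-point, 0.78 nM–46 µM; NPC 8-point, 0.59 nM–46 µM. Confirmatory: 11-point dilutions.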

[2] = qHTS of pediatric cancer cell lines to identify multiple opportunities for drug repurposing: Primary screen for DAOY cells (AID 1347090); also: nearly all actives have a fitted effect of over 55% in size; also: potency is read from the fitted curve at half-maximal effect
Procedure, shortened: (§1)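 Viability measured as metabolically active cells via CellTiter-Glo luminescence following 48 hours of compound exposure, 11-point dilutions in confirmatory testing. 500-1,000 cells/well plated 5 hours before dosing; controls were DMSO and 2.3 µM bortezomib.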

[3] = qHTS of pediatric cancer cell lines to identify multiple opportunities for drug repurposing: Primary screen for SJ-GBM2 cells (AID 1347091); also: potency is read from the fitted curve at half-maximal effect
Procedure, shortened: as §1

[4] = qHTS of pediatric cancer cell lines to identify multiple opportunities for drug repurposing: Primary screen for A673 cells (AID 1347092); also: nearly all actives have a fitted effect of over 45% in size; also: potency is read from the fitted curve at half-maximal effect
Procedure, shortened: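 A673 cells (500-1,000 cells/well in growth media) were pre-incubated 5 h at 37 degrees C, then exposed to compounds for 48 h. Viability was read as CellTiter-Glo luminescence; concentration-response curves came directly from the primary screen.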

[5] = qHTS of pediatric cancer cell lines to identify multiple opportunities for drug repurposing: Primary screen for BT-37 cells (AID 1347094); also: potency is read from the fitted curve at half-maximal effect
Procedure, shortened: (§2)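 Primary screen of approved and investigational compounds on cells in growth media at 37 degrees C, 5% CO2. MIPE set at 11-point and NPC set at 8-point dilutions; viability scored by ATP-based luminescence at 48 hours.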

[6] = qHTS of pediatric cancer cell lines to identify multiple opportunities for drug repurposing: Primary screen for NB-EBc1 cells (AID 1347095); also: potency is read from the fitted curve at half-maximal effect
Procedure, shortened: as §2

[7] = qHTS of pediatric cancer cell lines to identify multiple opportunities for drug repurposing: Primary screen for U-2 OS cells (AID 1347096); also: nearly all actives have a fitted effect of over 50% in size; also: potency is read from the fitted curve at half-maximal effect
Procedure, shortened: (§3)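 Viability after 48 h compound treatment at 37C, 500-1,000 cells/well, read as ATP luminescence with CellTiter-Glo. Primary screens used 11-point (MIPE, 0.78 nM-46 µM) or 8-point (NPC, 0.59 nM-46 µM) final concentrations; follow-up screens used 11-point dilutions.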

[8] = qHTS of pediatric cancer cell lines to identify multiple opportunities for drug repurposing: Primary screen for Saos-2 cells (AID 1347097); also: nearly all actives have a fitted effect of over 40% in size; also: potency is read from the fitted curve at half-maximal effect
Procedure, shortened: as §2

[9] = qHTS of pediatric cancer cell lines to identify multiple opportunities for drug repurposing: Primary screen for NB1643 cells (AID 1347099); also: nearly all actives have a fitted effect of over 50% in size; also: potency is read from the fitted curve at half-maximal effect
Procedure, shortened: as §2

[10] = qHTS of pediatric cancer cell lines to identify multiple opportunities for drug repurposing: Primary screen for LAN-5 cells (AID 1347100); also: potency is read from the fitted curve at half-maximal effect
Procedure, shortened: as §3

[11] = qHTS of pediatric cancer cell lines to identify multiple opportunities for drug repurposing: Primary screen for BT-12 cells (AID 1347101); also: nearly all actives have a fitted effect of over 25% in size; also: potency is read from the fitted curve at half-maximal effect
Procedure, shortened: (§4)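 Cells (500-1,000/well) rested 5 h, then received compounds for 48 h; metabolically active cells were measured by CellTiter-Glo luminescence. Final concentrations spanned up to 46 µM (MIPE, 11-point) or 0.59 nM-46 µM (NPC, 8-point) in primary screens, 11-point in follow-ups.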

[12] = qHTS of pediatric cancer cell lines to identify multiple opportunities for drug repurposing: Primary screen for Rh18 cells (AID 1347102); also: nearly all actives have a fitted effect of over 65% in size; also: potency is read from the fitted curve at half-maximal effect
Procedure, shortened: as §3

[13] = qHTS of pediatric cancer cell lines to identify multiple opportunities for drug repurposing: Primary screen for OHS-50 cells (AID 1347103); also: nearly all actives have a fitted effect of over 40% in size; also: potency is read from the fitted curve at half-maximal effect
Procedure, shortened: as §4

[14] = qHTS of pediatric cancer cell lines to identify multiple opportunities for drug repurposing: Primary screen for RD cells (AID 1347104); also: nearly all actives have a fitted effect of over 55% in size; also: potency is read from the fitted curve at half-maximal effect
Procedure, shortened: as §2

[15] = qHTS of pediatric cancer cell lines to identify multiple opportunities for drug repurposing: Primary screen for MG 63 (6-TG R) cells (AID 1347105); also: nearly all actives have a fitted effect of over 50% in size; also: potency is read from the fitted curve at half-maximal effect
Procedure, shortened: as §2

[16] = qHTS of pediatric cancer cell lines to identify multiple opportunities for drug repurposing: Primary screen for control Hh wild type fibroblast cells (AID 1347106);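 also: series mostly up to about 46 µM; a drop in luminescence marks cytotoxicity and a rise apparent proliferation; nearly all actives have a fitted effect of over 55% in size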
Procedure, shortened: as §3

[17] = qHTS of pediatric cancer cell lines to identify multiple opportunities for drug repurposing: Primary screen for Rh30 cells (AID 1347107); also: series mostly up to about 46 µM; nearly all actives have a fitted effect of over 75% in size
Procedure, shortened: as §3

[18] = qHTS of pediatric cancer cell lines to identify multiple opportunities for drug repurposing: Primary screen for Rh41 cells (AID 1347108); also: nearly all actives have a fitted effect of over 70% in size; also: potency is read from the fitted curve at half-maximal effect
Procedure, shortened: as §2

[19] = qHTS of pediatric cancer cell lines to identify multiple opportunities for drug repurposing: Primary screen for SK-N-MC cells (AID 1347093); also: potency is read from the fitted curve at half-maximal effect
Procedure, shortened: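 Metabolically active cells were quantified by ATP-dependent luminescence (CellTiter-Glo, 15 min at room temperature) following 48 h treatment. Cells had been plated at 500-1,000 per well and settled for 5 h beforehand.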

[20] = qHTS of pediatric cancer cell lines to identify multiple opportunities for drug repurposing: Primary screen for SK-N-SH cells (AID 1347098); also: nearly all actives have a fitted effect of over 65% in size; also: potency is read from the fitted curve at half-maximal effect
Procedure, shortened: as §4

Measured: Potency

C1CCC(NC2CCCCC2)CC1
inactive: [1] | [2] | [3] | [4] | [5] | [6] | [7] | [8] | [9] | [10] | [11] | [12] | [13] | [14] | [15] | [16] | [17] | [18]

O=[N+]([O-])c1cc([N+](=O)[O-])c2ccccc2c1
active: [19] 10900 nM
inactive: [1] | [2] | [3] | [4] | [5] | [7] | [8] | [9] | [10] | [11] | [12] | [13] | [14] | [15] | [16] | [17] | [18]

O=[N+]([O-])c1c(Cl)c(Cl)cc(Cl)c1Cl
inactive: [1] | [2] | [3] | [4] | [5] | [6] | [7] | [8] | [9] | [10] | [11] | [12] | [13] | [14] | [15] | [16] | [17] | [18]

Cc1cc(O)ccc1Cl
inactive: [1] | [2] | [3] | [4] | [5] | [6] | [7] | [8] | [20] | [9] | [10] | [11] | [12] | [13] | [14] | [15] | [16] | [17] | [18]

CC(=O)N(C)c1cccc(-c2ccnc3c(C(=O)c4cccs4)cnn23)c1
inactive: [1] | [2] | [3] | [4] | [19] | [5] | [6] | [8] | [9] | [10] | [11] | [12] | [13] | [14] | [15] | [16] | [17] | [18]

CC[C@@]1(O)C(=O)OCc2c1cc1n(c2=O)Cc2cc3ccccc3nc2-1
active: [1] 26.2 nM | [2] 46.9 nM | [3] 10.5 nM | [4] 23.5 nM | [5] 13.7 nM | [6] 8.3 nM | [7] 1180 nM | [8] 46.9 nM | [9] 46.9 nM | [10] 9.3 nM | [11] 273 nM | [12] 296 nM | [13] 19.3 nM | [14] 743 nM | [15] 59 nM | [18] 209 nM

CCCCOC(=O)c1ccccc1C(=O)OCc1ccccc1
inactive: [1] | [2] | [3] | [4] | [19] | [5] | [6] | [8] | [9] | [10] | [11] | [12] | [14] | [15] | [16] | [17] | [18]

Cc1c(C(=O)c2cccc3ccccc23)c2cccc3c2n1[C@H](CN1CCOCC1)CO3
inactive: [1] | [7]
active: [2] 23500 nM | [3] 14800 nM | [4] 23500 nM | [19] 10500 nM | [6] 20900 nM | [9] 11800 nM | [11] 27300 nM | [12] 20900 nM | [13] 13700 nM | [14] 29600 nM | [15] 23500 nM | [18] 20900 nM

c1cc2c(cc1[C@H]1OC[C@H]3[C@H]1CO[C@H]3c1ccc3c(c1)OCO3)OCO2
inactive: [1] | [2] | [3] | [4] | [5] | [6] | [7] | [8] | [9] | [10] | [11] | [12] | [13] | [14] | [15] | [16] | [17] | [18]

C[C@H]([C@H](O)CCC(C)(C)O)[C@H]1CC[C@@]2(O)C3=CC(=O)[C@@H]4C[C@@H](O)[C@@H](O)C[C@]4(C)[C@@H]3CC[C@]12C
inactive: [1] | [2] | [3] | [4] | [19] | [5] | [6] | [8] | [20] | [9] | [10] | [11] | [12] | [13] | [14] | [15] | [16] | [17] | [18]

Cc1ccccc1-n1c(Cn2cnc3c(N)ncnc32)nc2cccc(C)c2c1=O
active: [1] 1310 nM | [2] 1480 nM | [3] 187 nM | [4] 590 nM | [19] 20.9 nM | [5] 3850 nM | [6] 743 nM | [8] 132 nM | [20] 8570 nM | [9] 590 nM | [10] 264 nM | [12] 1050 nM | [13] 61.1 nM | [14] 2350 nM | [15] 148 nM | [18] 590 nM

CC(=O)OCC1=C(C(=O)O)N2C(=O)[C@@H](N)[C@@H]2SC1
active: [3] 2350 nM | [4] 187 nM | [19] 23500 nM | [5] 1220 nM | [8] 935 nM | [11] 1370 nM | [13] 1370 nM
inactive: [1] | [2] | [7] | [12] | [15] | [16] | [17] | [18]

CCN1C[C@]2(OC(=O)c3ccccc3NC(C)=O)CC[C@H](OC)[C@@]34[C@H]5CC6[C@@H](OC)C[C@](O)(C(C[C@@H]23)[C@@H]14)[C@@]5(O)[C@@H]6OC
inactive: [1] | [2] | [3] | [4] | [5] | [6] | [7] | [8] | [10] | [11] | [12] | [13] | [14] | [15] | [16] | [17] | [18]
